Activity calls are given as the source filed them. Unless noted, how the calls were made is not given here.
What was measured:
[1] = tested on: Wnt5a (protein binding on small-molecule microarray); assay: small molecules binding Wnt5a protein – biophysical, small-molecule microarray, 635/667 nm fluorescence, primary screen (AID 1142); conditions: 635 nm fluorescence, higher = more signal;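 further: fluorescence read at 667 nm with signal to noise per printed feature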
[2] = ATP-based viability of Huh7 replicon cells – cell-based, CellTiter-Glo luminescence, basal, 48 h, cytotoxicity control for HCV replication inhibitor project, primary screen (AID 1143); conditions: higher = more signal, called active from +8 up or from −8 down;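 further: Huh7 hepatoma cells carrying a hepatitis C replication reporter with no stimulus; test concentration not given here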
[3] = Pseudomonas biofilm growth suppression – PAO1 strain, BacTiter-Glo luminescence, LB-PBS, primary screen (AID 1144); conditions: P. aeruginosa PAO1 biofilm, 12 h, higher = more signal
[4] = basal CRE-LacZ reporter activity in PC12 – cell-based, unstimulated, primary screen (AID 1145); conditions: no forskolin, luminescence, 4.5 h, higher = more signal, called active from +8 up or from −8 down
[5] = forskolin-driven CRE-LacZ activity in PC12 – cell-based, CRE-LacZ reporter, forskolin-stimulated, primary screen (AID 1146); conditions: luminescence, 4.5 h, higher = more signal, called active from +8 up or from −8 down;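 further: PC12 cells with 6xCRE LacZ reporter stimulated by forskolin 10 µM; beta-galactosidase reporter signal reflecting CREB driven transcription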
[6] = biological target: Streptavidin (Streptomyces avidinii) (UniProt P22629); assay: compounds binding control protein streptavidin – biophysical, small-molecule microarray, 635/667 nm fluorescence, artefact control for SMM compound annotation, primary screen (AID 1147); conditions: higher = more signal;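 further: signal reflects streptavidin binding to arrayed compounds as a control protein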
[7] = probe aInhba binding on compound microarray – biochemical, small-molecule microarray, 635/667 nm fluorescence, primary screen (AID 1148); conditions: higher = more signal;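 further: score merges 667nm spot fluorescence with signal-to-noise for antibody binding to printed compounds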
[8] = biological target: Torsin-1A (Homo sapiens) (UniProt O14656); assay: TOR1A wild-type binding on microarray – cell lysate, small-molecule microarray, lysate, 635/667 nm, primary screen (AID 1149); conditions: COS7 hTOR1A-WT lysate, 635 nm fluorescence, higher = more signal
[9] = biological target: Torsin-1A (Homo sapiens) (UniProt O14656); assay: torsin A mutant lysate binding on microarrays – cell lysate, small-molecule microarray, COS7 lysate, 635/667 nm fluorescence, primary screen (AID 1150); conditions: COS7 hTOR1A mutant lysate, 635 nm fluorescence, higher = more signal;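 further: score pools 667 nm emission and signal to noise measuring lysate protein binding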
[10] = tested on: Sonic hedgehog protein (Shh); assay: Sonic hedgehog microarray binding compounds – biochemical, small-molecule microarray, 635/667 nm fluorescence, primary screen (AID 1151); conditions: 635 nm fluorescence, higher = more signal;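 further: Shh protein binding to compounds spotted on small-molecule microarray slides; score combines spot fluorescence intensity with signal-to-noise across triplicate slides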

Chain of Streptavidin (Streptomyces avidinii) (P22629 whole entry, looked up): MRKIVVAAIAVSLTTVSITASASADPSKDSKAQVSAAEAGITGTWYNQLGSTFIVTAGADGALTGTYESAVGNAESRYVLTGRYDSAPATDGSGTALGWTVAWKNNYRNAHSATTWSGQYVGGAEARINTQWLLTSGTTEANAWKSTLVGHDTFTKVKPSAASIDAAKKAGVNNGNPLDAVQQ
Chain of Torsin-1A (Homo sapiens) (O14656 whole entry, looked up): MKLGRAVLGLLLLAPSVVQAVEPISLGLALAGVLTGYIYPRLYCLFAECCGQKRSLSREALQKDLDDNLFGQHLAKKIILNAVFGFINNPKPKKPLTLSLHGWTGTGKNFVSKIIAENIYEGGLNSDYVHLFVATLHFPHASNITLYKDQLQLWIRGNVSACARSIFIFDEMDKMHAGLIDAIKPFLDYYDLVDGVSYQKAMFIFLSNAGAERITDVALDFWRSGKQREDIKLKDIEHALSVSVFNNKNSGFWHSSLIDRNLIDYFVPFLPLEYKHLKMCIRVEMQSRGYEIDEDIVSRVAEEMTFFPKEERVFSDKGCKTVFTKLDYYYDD

| SMILES | composite z-score [1] | z-score [2] | z-score [3] | z-score [4] | z-score [5] | composite z-score [6] | composite z-score [7] | composite z-score [8] | composite z-score [9] | composite z-score [10] |
| --- | --- | --- | --- | --- | --- | --- | --- | --- | --- | --- |
| COCCOC(=O)N1C(=O)[C@@]2(c3cc(C#CC4(O)CCCCCC4)ccc31)[C@H](c1ccc(O)cc1)N1[C@H](c3ccccc3)[C@H](c3ccccc3)OC(=O)[C@H]1[C@@H]2C(=O)Nc1nc2ccccc2s1 | 0.513 | -0.073 (inactive) | 0.505 (inactive) | 1.42 (inactive) | 4.93 (inactive) | 1.19 | 0.741 | 0.549 | 0.821 | 1.35 |
| O=C1C[C@]2(c3ccc([N+](=O)[O-])cc3)C(=O)N(CCN3CCOCC3)c3cc(CO)ccc3[C@H]2N1C1CCCCC1 | -0.179 | -2.16 (inactive) | -0.02 (inactive) | -0.322 (inactive) | 0.254 (inactive) | -0.834 | -0.0021 | -0.489 | -0.517 | -0.132 |
| O=C1OCC=C[C@H]2OC34C=CCN(CCN5CCOCC5)C(=O)[C@H]3N(CCCO)C(=O)[C@@H]4[C@@H]12 (stereo not given in full) | -0.418 | -2.3 (inactive) | -0.0222 (inactive) | 0.329 (inactive) | 1.5 (inactive) | 0.212 | -0.128 | 0.267 | 0.156 | 1 |
| C=C(CCCC)C(=O)CC[C@H](OC(=O)c1cccnc1)c1ccccc1OCCO | 0.218 | -2.15 (inactive) | -0.0162 (inactive) | 2.21 (inactive) | 1.94 (inactive) | -0.423 | -0.128 | 1.07 | 0.218 | 0.552 |
| COCCOC(=O)N1C(=O)[C@@]2(c3cc(C#CC4=CCCCC4)ccc31)[C@H](C(=O)Nc1nc3ccccc3s1)[C@H]1C(=O)O[C@H](c3ccccc3)[C@H](c3ccccc3)N1[C@@H]2c1ccccc1OCCO | 0.697 | -5.66 (inactive) | -1.29 (inactive) | -0.878 (inactive) | -1.09 (inactive) | 1.19 | 0.973 | 0.0595 | 0.956 | 1.49 |
| COCCOC(=O)N1C(=O)[C@@]2(c3cc(C#CCNC(N)=O)ccc31)[C@H](C(=O)NC[C@H](O)c1ccccc1)[C@H]1C(=O)O[C@H](c3ccccc3)[C@H](c3ccccc3)N1[C@@H]2c1ccccc1OCCO | 0.8 | -0.417 (inactive) | -0.0351 (inactive) | -0.199 (inactive) | -0.972 (inactive) | -0.198 | 0.801 | 0.403 | 0.593 | 1.08 |
| COC(=O)[C@@]1(Cc2ccc(OC)cc2)[C@H]2c3cc(C(=O)N4CCCC4)n(Cc4ccsc4Br)c3C[C@H]2CN1C(=O)c1ccccc1 | 0.0185 | -3.29 (inactive) | 0.674 (inactive) | 1.72 (inactive) | 46.9 (active) | 0.161 | 0.19 | -0.34 | 0.185 | -0.658 |
| COCCCNC(=O)C1N=C(c2ccc(OCCCO)cc2)N(c2ccccc2)O1 (stereo not given) | 0.282 | -2.78 (inactive) | 0.708 (inactive) | -0.207 (inactive) | 0.72 (inactive) | 0.51 | 0.151 | 0.777 | 0.442 | 0.264 |
| COc1ccc([C@H]2OC[C@@H]3CC4(CC=CC4)C(=O)N32)cc1 | 0.0071 | 0.377 (inactive) | 0.25 (inactive) | 0.236 (inactive) | 0.249 (inactive) | 0.193 | -0.159 | -0.477 | -0.436 | 1.92 |
| CN1C2C=C(CCCO)C(C3C(=O)N(C(N)=O)C(=O)C32)C1c1ccc(CN2CCCC2)cc1 (stereo not given) | 0.269 | 1.23 (inactive) | -0.938 (inactive) | -0.83 (inactive) | 1.31 (inactive) | -0.411 | -0.299 | -0.14 | -0.266 | -0.138 |
| CCCC[C@H]1OB(O)C[C@H]2C1=C(COc1ccccc1)C[C@H]1C(=O)N(C)C(=O)[C@H]12 | 0.195 | -0.348 (inactive) | 1.04 (inactive) | 1.77 (inactive) | 0.899 (inactive) | -0.385 | -0.0933 | -0.212 | 0.138 | 0.853 |
| [N-]=[N+]=Nc1ccccc1C[C@]1(C(=O)NCC(O)CO)N=C(c2ccc(OCCCO)cc2)O[C@H]1c1ccccc1N=[N+]=[N-] (stereo not given in full) | 0.246 | -3.86 (inactive) | -0.0958 (inactive) | 1.05 (inactive) | -1.49 (inactive) | 0.0136 | 0.192 | -0.0376 | 0.585 | -0.524 |
| O=C(NCc1ccccc1)[C@@]1(Cc2ccccc2)N=C(c2ccc(OCCCO)cc2)O[C@H]1c1ccccc1 | 0.209 | -3.5 (inactive) | -0.883 (inactive) | -0.183 (inactive) | -0.413 (inactive) | 1.15 | 0.161 | 0.924 | 0.918 | -0.183 |
| [N-]=[N+]=NCc1ccccc1[C@@H]1OC(c2ccc(OCCCO)cc2)=N[C@]1(CCS(=O)(=O)c1ccccc1)C(=O)NCc1ccccc1 | 0.88 | -1.86 (inactive) | 0.0656 (inactive) | 0.614 (inactive) | -1.66 (inactive) | 1.09 | 1.09 | 0.248 | 0.467 | 1.4 |

Source: PubChem BioAssay
